Laboratory results: PubChem BioAssay AID1159580 (chemical genetic matrix, 2015)
Several values for one entry are separate records, joined by “and”; a condition that tells them apart may be missing. Identical values can stand only once. Hit rate of the full screen: of about 5,500 compounds, about 2,000 (36%) were called active. Not shown: some 18% with an inconclusive outcome. No stated cut-off is given here; in the data, active means normalized growth mostly below about 0.91 (no sharp cut-off); inconclusive means no clear call, values can overlap the other calls; inactive means mostly above about 0.92. The list shows a part of the results.

Assay: chemical genetic growth profiling, strain panel (AID 1159580);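 further: tested at 20 µM; growth read once vehicle control cultures reached saturation at 30 °C; 1 = growth at the plate median or of vehicle wells; lower values mean less growth of the strain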
Conditions: S. cerevisiae deletion strains, growth OD

Measured: normalized growth

CC(=O)C1CCC2C3CCC4C[C@H](O)CCC4(C)C3C[C@H](O)C12C (some centres not stated)
inactive: locus YAL013W, strain DEP1, hits give low values 1.03 | locus YAL021C, strain ccr4, hits give low values 0.96 | locus YAL026C, strain drs2, hits give low values 0.984 | locus YAL030W, strain snc1, hits give low values 0.971 | locus YBL061C, strain skt5, hits give low values 0.989 | locus YBR009C, strain hhf1, hits give low values 0.963 | locus YBR021W, strain FUR4, hits give low values 1.02 | locus YBR023C, strain chs3, hits give low values 0.989 | locus YBR171W, strain sec66, hits give low values 0.961 | locus YBR229C, strain ROT2, hits give low values 1.03 | locus YBR231C, strain swc5, hits give low values 0.993 | locus YBR279W, strain paf1, hits give low values 0.98 | locus YCL011C, strain gbp2, hits give low values 0.957 | locus YCL016C, strain dcc1, hits give low values 0.97 | locus YCL029C, strain bik1, hits give low values 1 | locus YCL069W, strain vba3, hits give low values 0.968 | locus YCR088W, strain abp1, hits give low values 0.972 | locus YDL005C, strain med2, hits give low values 0.971 | locus YDL035C, strain GPR1, hits give low values 1.09 | locus YDL040C, strain nat1, hits give low values 0.982 | locus YDL074C, strain BRE1, hits give low values 1.16 | locus YDL101C, strain DUN1, hits give low values 1.02 | locus YDL134C, strain PPH21, hits give low values 1.05 | locus YDL185W, strain tfp1, hits give low values 0.999 | locus YDL192W, strain arf1, hits give low values 1.02 | locus YDR001C, strain nth1, hits give low values 0.956 | locus YDR069C, strain doa4, hits give low values 0.945 | locus YDR101C, strain arx1, hits give low values 1.01 | locus YDR137W, strain rgp1, hits give low values 0.966 | locus YDR150W, strain NUM1, hits give low values 1.04 | locus YDR159W, strain sac3, hits give low values 0.982 | locus YDR162C, strain NBP2, hits give low values 1.04 | locus YDR195W, strain ref2 0.956 | locus YDR297W, strain sur2, hits give low values 0.976 | locus YDR318W, strain mcm21, hits give low values 1.02 | locus YDR334W, strain swr1, hits give low values 0.962 | locus YDR335W, strain msn5, hits give low values 0.982 | locus YDR388W, hits give low values 1.01 | locus YDR392W, strain spt3, hits give low values 0.978 | locus YDR502C, strain sam2, hits give low values 1.01 | locus YEL003W, strain gim4, hits give low values 0.979 | locus YEL037C, strain rad23, hits give low values 0.972 | locus YEL061C, strain CIN8 (second series), hits give low values 0.973 | locus YEL061C, strain CIN8, hits give low values 1.03 | locus YER015W, strain faa2, hits give low values 0.968 | locus YER016W, strain bim1, hits give low values 0.971 | locus YER110C, hits give low values 0.987 | locus YER111C, strain swi4, hits give low values 0.978 | locus YER155C, strain BEM2 (second series), hits give low values 0.979 | locus YER155C, strain BEM2, hits give low values 1.02 | locus YER167W, strain BCK2, hits give low values 1.02 | locus YFR010W, strain ubp6, hits give low values 0.975 | locus YGL078C, strain dbp3, hits give low values 0.995 | locus YGL086W, strain mad1, hits give low values 1.01 | locus YGL167C, strain pmr1, hits give low values 0.96 | locus YGL173C, strain kem1, hits give low values 0.965 | locus YGL227W, strain vid30, hits give low values 0.972 | locus YGL240W, strain doc1, hits give low values 0.984 | locus YGL248W, strain PDE1, hits give low values 1.08 | locus YGL253W, strain hxk2, hits give low values 0.963 | locus YGR078C, strain PAC10, hits give low values 1.07 | locus YGR135W, strain pre9, hits give low values 0.998 | locus YGR252W, strain gcn5, hits give low values 1.06 | locus YHR013C, strain ard1, hits give low values 0.942 | locus YHR027C, strain rpn1, hits give low values 0.971 | locus YHR030C, strain SLT2, hits give low values 1.01 | locus YHR079C, strain IRE1 (second series), hits give low values 1.01 | locus YHR079C, strain IRE1, hits give low values 1.02 | locus YHR094C, strain hxt1, hits give low values 1 | locus YHR129C, strain ARP1, hits give low values 1.04 | locus YHR142W, strain chs7, hits give low values 0.953 | locus YHR200W, strain rpn10, hits give low values 1.01 | locus YIL066C, strain RNR3, hits give low values 1.04 | locus YIL073C, strain SPO22, hits give low values 1.12 | locus YIL125W, strain kgd1, hits give low values 1.01 | locus YIR030C, strain dcg1, hits give low values 1.01 | locus YJL092W, strain hpr5, hits give low values 0.964 | locus YJL095W, strain BCK1 (second series), hits give low values 0.961 | locus YJL095W, strain BCK1, hits give low values 1.07 and 1.01 | locus YJL115W, strain asf1, hits give low values 0.963 | locus YJL129C, strain trk1, hits give low values 0.968 | locus YJL134W, strain LCB3, hits give low values 1.01 | locus YJL154C, strain vps35, hits give low values 0.968 | locus YJL164C, strain tpk1, hits give low values 0.96 | locus YJL166W, strain qcr8, hits give low values 0.975 | locus YJL168C, strain set2, hits give low values 0.987 | locus YJL187C, strain SWE1 (second series), hits give low values 1.04
